According to PubChem BioAssay AID1159580 (chemical genetic matrix, 2015):
Hit rate of the full screen: of about 5,500 compounds, about 2,000 (36%) were called active. Another 18% or so got no clear call; they are omitted. No stated cut-off is given here; in the data, active means normalized growth mostly below about 0.91 (no sharp cut-off); inconclusive means no clear call, values can overlap the other calls; inactive means mostly above about 0.92. The list shows a part of the results.

Test: chemical genetic growth profiling, strain panel (AID 1159580);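 further: tested at 20 µM; growth read once vehicle control cultures reached saturation at 30 °C; 1 = growth at the plate median or of vehicle wells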
Details: growth OD
[1] = S. cerevisiae deletion strains, locus YAL040C, strain CLN3, stronger effect = lower value
[2] = S. cerevisiae deletion strains, locus YCL061C, strain MRC1 (second series), stronger effect = lower value
[3] = S. cerevisiae deletion strains, locus YDR363W, strain ESC2, stronger effect = lower value
[4] = S. cerevisiae deletion strains, locus YER002W, strain NOP16, stronger effect = lower value
[5] = S. cerevisiae deletion strains, locus YJR075W, strain HOC1, stronger effect = lower value
[6] = S. cerevisiae deletion strains, locus YMR263W, strain SAP30, stronger effect = lower value
[7] = S. cerevisiae deletion strains, locus YMR307W, strain GAS1, stronger effect = lower value
[8] = S. cerevisiae deletion strains, locus YNL153C, strain GIM3, stronger effect = lower value
[9] = S. cerevisiae deletion strains, locus YNL175C, strain NOP13, stronger effect = lower value
[10] = S. cerevisiae deletion strains, locus YNL197C, strain WHI3, stronger effect = lower value
[11] = S. cerevisiae deletion strains, locus YNL224C, strain SQS1, stronger effect = lower value
[12] = S. cerevisiae deletion strains, locus YNL322C, strain KRE1, stronger effect = lower value
[13] = S. cerevisiae deletion strains, locus YOR083W, strain WHI5 (second series), stronger effect = lower value
[14] = S. cerevisiae deletion strains, locus YPL241C, strain CIN2, stronger effect = lower value
[15] = S. cerevisiae deletion strains, locus YAL013W, strain DEP1, stronger effect = lower value
[16] = S. cerevisiae deletion strains, locus YBR229C, strain ROT2, stronger effect = lower value
[17] = S. cerevisiae deletion strains, locus YDL101C, strain DUN1, stronger effect = lower value
[18] = S. cerevisiae deletion strains, locus YGR078C, strain PAC10, stronger effect = lower value
[19] = S. cerevisiae deletion strains, locus YLR039C, strain RIC1, stronger effect = lower value
[20] = S. cerevisiae deletion strains, locus YLR262C, strain YPT6, stronger effect = lower value
[21] = S. cerevisiae deletion strains, locus YPL055C, strain LGE1, stronger effect = lower value

Measured: normalized growth

NCC1OC(O[C@@H]2[C@H](O)C(OC3C(O)C(N)CC(N)C3OC3OC(CO)C(O)C(O)C3N)O[C@@H]2CO)C(N)C(O)C1O (stereo partly drawn)
inactive: [1] 1.07 | [2] 1 | [3] 1.02 | [4] 1.02 | [5] 1 | [6] 0.997 | [7] 1 | S. cerevisiae deletion strains, locus YNL128W, strain TEP1, stronger effect = lower value 1.01 | [8] 1.03 | [9] 1.01 | [10] 1.01 | [11] 1.01 | [12] 0.993 | [13] 1.02 | [14] 1

CCc1cc2c(cc1C(=O)CC1(O)C(=O)Nc3ccc(Br)cc31)C(C)(C)CCC2(C)C (stereo not drawn)
inactive: [15] 1.01 | [16] 1.01 | S. cerevisiae deletion strains, locus YCL061C, strain MRC1, stronger effect = lower value 1.02 | [17] 1.02 | S. cerevisiae deletion strains, locus YDL134C, strain PPH21, stronger effect = lower value 1.01 | S. cerevisiae deletion strains, locus YDR150W, strain NUM1, stronger effect = lower value 0.953 | S. cerevisiae deletion strains, locus YEL061C, strain CIN8, stronger effect = lower value 0.978 | [18] 1.02 | S. cerevisiae deletion strains, locus YHR030C, strain SLT2, stronger effect = lower value 1.02 | S. cerevisiae deletion strains, locus YHR087W, strain rtc3, stronger effect = lower value 0.961 | S. cerevisiae deletion strains, locus YJR043C, strain POL32, stronger effect = lower value 1.01 | [5] 0.979 | [19] 1.03 | S. cerevisiae deletion strains, locus YLR058C, strain SHM2 (second series), stronger effect = lower value 1.01 | S. cerevisiae deletion strains, locus YLR085C, strain ARP6, stronger effect = lower value 1.02 | [20] 1.01 | S. cerevisiae deletion strains, locus YML094W, strain GIM5, stronger effect = lower value 0.997 | S. cerevisiae deletion strains, locus YMR219W, strain ESC1, stronger effect = lower value 1 | [6] 1.06 | [7] 0.959 | [8] 1.01 | S. cerevisiae deletion strains, locus YNL298W, strain CLA4 (second series), stronger effect = lower value 0.998 | [12] 1.01 | S. cerevisiae deletion strains, locus YNR030W, strain Alg12, stronger effect = lower value 1.01 | [21] 0.921 | [14] 1.02 | S. cerevisiae deletion strains, locus YPR135W, strain CTF4, stronger effect = lower value 1.06

CC(C)C(=O)c1c(C(C)C)nn2ccccc12
inactive: [15] 0.972 | [1] 1.06 | [2] 0.985 | [3] 0.995 | [4] 0.983 | [18] 0.984 | S. cerevisiae deletion strains, locus YGR229C, strain SMI1, stronger effect = lower value 0.942 | [5] 0.991 | [9] 0.985 | [10] 0.985 | [11] 0.962 | [12] 0.985 | [13] 0.936 | [21] 0.967

CC1=CCC2C3(C)C1=CC(=O)OC3CC1C(C)(C)CC(O)C(O)C12C (stereo not drawn)
inactive: S. cerevisiae deletion strains, locus YBR021W, strain FUR4, stronger effect = lower value 0.993 | [16] 1.02 | S. cerevisiae deletion strains, locus YCL029C, strain bik1, stronger effect = lower value 1 | S. cerevisiae deletion strains, locus YDL035C, strain GPR1, stronger effect = lower value 1.06 | S. cerevisiae deletion strains, locus YDL074C, strain BRE1, stronger effect = lower value 1.07 | [17] 1.01 | S. cerevisiae deletion strains, locus YDL185W, strain tfp1, stronger effect = lower value 0.996 | S. cerevisiae deletion strains, locus YDL192W, strain arf1, stronger effect = lower value 1.01 | S. cerevisiae deletion strains, locus YDR101C, strain arx1, stronger effect = lower value 1.02 | S. cerevisiae deletion strains, locus YDR162C, strain NBP2, stronger effect = lower value 1.02 | S. cerevisiae deletion strains, locus YDR318W, strain mcm21, stronger effect = lower value 0.981 | S. cerevisiae deletion strains, locus YDR388W, stronger effect = lower value 0.994 | S. cerevisiae deletion strains, locus YDR502C, strain sam2, stronger effect = lower value 0.998 | S. cerevisiae deletion strains, locus YER110C, stronger effect = lower value 0.991 | S. cerevisiae deletion strains, locus YER155C, strain BEM2, stronger effect = lower value 1 | S. cerevisiae deletion strains, locus YER167W, strain BCK2, stronger effect = lower value 1.03 | S. cerevisiae deletion strains, locus YGL078C, strain dbp3, stronger effect = lower value 1 | S. cerevisiae deletion strains, locus YGL086W, strain mad1, stronger effect = lower value 0.995 | S. cerevisiae deletion strains, locus YGL248W, strain PDE1, stronger effect = lower value 1.01 | S. cerevisiae deletion strains, locus YGR135W, strain pre9, stronger effect = lower value 0.979 | S. cerevisiae deletion strains, locus YGR252W, strain gcn5, stronger effect = lower value 0.96 | S. cerevisiae deletion strains, locus YHR079C, strain IRE1 (second series), stronger effect = lower value 0.989 | S. cerevisiae deletion strains, locus YHR094C, strain hxt1, stronger effect = lower value 0.99 | S. cerevisiae deletion strains, locus YHR129C, strain ARP1, stronger effect = lower value 1.01 | S. cerevisiae deletion strains, locus YHR200W, strain rpn10, stronger effect = lower value 0.983 | S. cerevisiae deletion strains, locus YIL066C, strain RNR3, stronger effect = lower value 1.05 | S. cerevisiae deletion strains, locus YIL073C, strain SPO22, stronger effect = lower value 1 | S. cerevisiae deletion strains, locus YIL125W, strain kgd1, stronger effect = lower value 1.01 | S. cerevisiae deletion strains, locus YIR030C, strain dcg1, stronger effect = lower value 0.986 | S. cerevisiae deletion strains, locus YJL095W, strain BCK1, stronger effect = lower value 1.03 | S. cerevisiae deletion strains, locus YJL134W, strain LCB3, stronger effect = lower value 1.01 | S. cerevisiae deletion strains, locus YJL168C, strain set2, stronger effect = lower value 0.991 | S. cerevisiae deletion strains, locus YJL187C, strain SWE1 (second series), stronger effect = lower value 1 | S. cerevisiae deletion strains, locus YKL009W, strain mrt4, stronger effect = lower value 1.05 | S. cerevisiae deletion strains, locus YKL068W, stronger effect = lower value 0.993 | S. cerevisiae deletion strains, locus YKL085W, strain MDH1 (second series), stronger effect = lower value 0.991 | S. cerevisiae deletion strains, locus YKL085W, strain MDH1, stronger effect = lower value 0.991 | S. cerevisiae deletion strains, locus YKL190W, strain CNB1, stronger effect = lower value 1.01 | S. cerevisiae deletion strains, locus YKR001C, strain vps1, stronger effect = lower value 1.02 | [19] 1.12 | S. cerevisiae deletion strains, locus YLR058C, strain SHM2, stronger effect = lower value 1.04 | S. cerevisiae deletion strains, locus YLR102C, strain apc9, stronger effect = lower value 0.991 | [20] 1.17 | S. cerevisiae deletion strains, locus YLR268W, strain sec22, stronger effect = lower value 1.03 | S. cerevisiae deletion strains, locus YLR330W, strain CHS5, stronger effect = lower value 1.01 | S. cerevisiae deletion strains, locus YLR371W, strain rom2, stronger effect = lower value 1 | S. cerevisiae deletion strains, locus YLR418C, strain cdc73, stronger effect = lower value 0.97 | S. cerevisiae deletion strains, locus YML016C, strain PPZ1, stronger effect = lower value 1.01 | S. cerevisiae deletion strains, locus YML032C, strain rad52, stronger effect = lower value 1 | S. cerevisiae deletion strains, locus YML124C, strain tub3, stronger effect = lower value 0.993 | S. cerevisiae deletion strains, locus YMR078C, strain ctf18, stronger effect = lower value 0.99 | S. cerevisiae deletion strains, locus YMR223W, strain ubp8, stronger effect = lower value 0.989 | [6] 1.01 | [7] 1.09 | S. cerevisiae deletion strains, locus YNL067W, strain RPL9B, stronger effect = lower value 0.997 | [8] 1.01 | S. cerevisiae deletion strains, locus YNL233W, strain BNI4, stronger effect = lower value 0.999 | S. cerevisiae deletion strains, locus YNL250W, strain rad50, stronger effect = lower value 0.962 | S. cerevisiae deletion strains, locus YNL271C, strain bni1, stronger effect = lower value 1 | S. cerevisiae deletion strains, locus YNL298W, strain CLA4, stronger effect = lower value 1.01 | S. cerevisiae deletion strains, locus YNL307C, strain MCK1, stronger effect = lower value 0.999 | S. cerevisiae deletion strains, locus YNR052C, strain pop2, stronger effect = lower value 0.998 | S. cerevisiae deletion strains, locus YOL012C, strain htz1 0.612 | S. cerevisiae deletion strains, locus YOL147C, strain pex11, stronger effect = lower value 0.998 | S. cerevisiae deletion strains, locus YOR061W, strain CKA2, stronger effect = lower value 1.06 | S. cerevisiae deletion strains, locus YOR069W, strain VPS5, stronger effect = lower value 1.01 | S. cerevisiae deletion strains, locus YOR136W, strain idh2, stronger effect = lower value 0.996 | S. cerevisiae deletion strains, locus YOR144C, strain elg1, stronger effect = lower value 1 | S. cerevisiae deletion strains, locus YOR184W, strain ser1, stronger effect = lower value 1.04 | S. cerevisiae deletion strains, locus YOR316C, strain cot1, stronger effect = lower value 0.989 | [14] 1.01 | S. cerevisiae deletion strains, locus YPR119W, strain clb2, stronger effect = lower value 0.987 | S. cerevisiae deletion strains, locus YPR141C, strain kar3, stronger effect = lower value 1 | S. cerevisiae deletion strains, locus YPR163C, strain tif3, stronger effect = lower value 1 | S. cerevisiae deletion strains, locus YPR167C, strain met16, stronger effect = lower value 0.985 | S. cerevisiae deletion strains, strain wtn01, stronger effect = lower value 1.01 | S. cerevisiae strains, strain wild type, stronger effect = lower value 1.04
